Data from PubChem BioAssay (EPA / NIEHS).
Active and inactive are the calls of the source. How the source made its calls: active means hit-call score of the fitted dose curve at least 0.9, where 1 is the maximum; inactive means score below 0.9.

Experiment: BSK_BF4T_SRB: Viability Assessment in the BioMAP Diversity Plus: BF4T Assay (AID 2284274)
Details: primary human bronchial epithelial cells with fibroblasts
Protocol: BSK_BF4T is a cell-based, multiplexed-readout assay that uses bronchial epithelial cells and dermal fibroblasts, a human vascular primary cell, with measurements taken at 24 hours after chemical dosing in a microplate: 96-well plate.BSK_BF4T_SRB is an assay component measured in the BSK_BF4T assay. It measures 0.1% sulforhodamine related to cell death using Sulforhodamine staining technology.Data from the assay component BSK_BF4T_SRB was analyzed at the endpoint, BSK_BF4T_SRB, in the positive analysis fitting direction relative to DMSO as the negative control and baseline of activity. Using a type of viability reporter, gain or loss-of-signal activity can be used to understand protein changes. To generalize the intended target to other relatable targets, this assay endpoint is annotated to the 'cell morphology' intended target family, where the subfamily is 'cell conformation'.
The levels of cell surface (or secreted, indicated by the prefix "s") biomarker endpoints were measured by ELISA. Overt cytotoxicity to cells in confluent adherent cultures (all systems other than the BT system) was assessed by measuring total protein levels using sulforhodamine B (SRB) staining in parallel cultures at the time of biomarker measurements, indicated as SRB endpoints. For proliferation assays for adherent cell types, individual cell types are cultured at sub-confluence and relative cell numbers quantified by SRB staining at time points optimized for each system (48 h: 3C and CASM3C systems; 72 h: BT and HDF3CGF systems; 96 h: SAg system). SRB was performed by staining cells with 0.1% SRB after fixation with 10% TCA and reading wells at 560 nm.Viability and proliferation of PBMC (T cells) was quantified by Alamar Blue reduction for the SAg and BT systems. For PBMC viability (referred to as PBMC Cytotoxicity within the assay endpoint names), cells were plated (75,000/well in a 96-well plate) and then chemical samples added for 1 h before addition of activators, SEB and TSST-1 (20 ng/mL final concentration each). Cells were incubated for 90 h. Then, Alamar Blue (20 uL/well) (Invitrogen, Cat DAL1100) was added for 6 h, and the plates were read with a fluorescence microplate reader at 546/580 nm (excitation/emission). For PBMC proliferation, cells were plated and activated as above but incubated for only 16 h prior to addition of Alamar Blue. Plates were read after 6 h.
In the case of NCC(F)(F)C(F)(F)C(F)(F)C(F)(F)F, the outcome is reported as “inactive”.
With FC(F)C(F)(F)COCC1CO1 (stereo not given) the outcome was “inactive”.
With FC(F)=C(F)C(F)(F)C(F)(F)C(F)(F)C(F)(F)C(F)(F)C(F)(F)F the outcome was “inactive”.
With C[Si](C)(C)C(F)(F)C(F)(F)C(F)(F)F the outcome was “inactive”.
In the case of OC(O)(C(F)C(O)(O)C(F)(F)F)C(F)(F)F, the outcome is reported as “inactive”.
For FC(F)(F)COC(OCC(F)(F)F)OCC(F)(F)F, the outcome was “inactive”.
For OCCC(F)(F)C(F)(F)C(F)(F)C(F)(F)F, the outcome was “inactive”.
In the case of O=C(Cl)C(F)(F)C(F)(F)C(F)(F)C(=O)Cl, the outcome is reported as “inactive”.
In the case of O=S(=O)(O)CCC(F)(F)C(F)(F)C(F)(F)C(F)(F)C(F)(F)C(F)(F)F, the outcome is reported as “inactive”.
In the case of FC(F)(F)C(F)(F)C(F)(F)C(F)(F)C(F)(F)C(F)(F)I, the outcome is reported as “inactive”.
